Experimental data published in PubChem BioAssay (NCI).
About 83,000 compounds went through this panel and 20% of them were active in at least one assay; those are over-represented in the sample as a whole.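 Percent growth is the endpoint: 0 to 100 indicates growth inhibition (40 means 60% inhibition), 0 means no net growth, and negative values indicate cell death.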 The source made the active and inactive calls. The calls were made as follows: active = growth percent below 10; inactive = the rest.

Columns and labels:
Test in all cases: NCI-60 one-dose screen, 48 h (100 = growth as untreated, 0 = no growth, -100 = all killed)
Conditions in all cases: 10 µM unless noted
[1] = test system: NCI-H23 lung
[2] = test system: NCI-H226 lung
[3] = test system: NCI-H322M lung
[4] = test system: HOP-62 NSCLC
[5] = test system: NCI-H460 lung
[6] = test system: HOP-92 NSCLC
[7] = test system: NCI-H522 lung
[8] = test system: A549/ATCC NSCLC
[9] = test system: 786-0 renal
[10] = test system: DU-145 prostate
[11] = test system: K-562 leukemia
[12] = test system: MALME-3M melanoma
[13] = test system: MDA-MB-231 breast
[14] = test system: RXF 393 renal
[15] = test system: SF-268 CNS
[16] = test system: SF-295 CNS
[17] = test system: SF-539 CNS
[18] = test system: UACC-257 melanoma
[19] = test system: M14 melanoma
[20] = test system: COLO 205 colon

Measured: growth

Cc1ccc2c(c1)sc1nc(-c3c[nH]c4ccccc34)c(Nc3ccccc3)n12
inactive: [1] 98.4% | [2] 98.6% | [3] 106% | [4] 96.1% | [5] 101% | [6] 101% | [7] 90.6% | [8] 101% | [9] 105% | [10] 108% | [11] 94.4% | [12] 101% | [13] 93% | [14] 111% | [15] 101% | [16] 100% | [17] 97.2% | [18] 105% | [19] 107%

Cn1cc(-c2nonc2-c2c[nH]c3ccccc23)c2cc(Br)ccc21
inactive: [1] 52.9% | [2] 75.5% | [3] 53.2% | [4] 25.2% | [5] 14.9% | [6] 63.4% | [9] 50.6% | [20] 15% | [10] 58.1% | [11] 11.1% | [12] 40.8% | [13] 37% | [14] 70.9% | [15] 43.3% | [16] 24.5% | [17] 40.1% | [18] 71.5% | [19] 18.5%
active: [7] 7.04%

CCCCNC(=O)c1ccc2c(c1)nc(-c1ccccc1)n2C1CCCCC1
inactive: [1] 92.3% | [2] 109% | [3] 90.5% | [4] 77.3% | [5] 109% | [6] 105% | [7] 80.9% | [9] 92.7% | [20] 88.9% | [10] 103% | [11] 75.8% | [12] 100% | [13] 96.1% | [14] 120% | [15] 104% | [16] 95.4% | [17] 105% | [18] 109% | [19] 89.8%

CCCCO[C@@H]1C=C2[C@H]3CC(C)(C)C(=O)C[C@]3(C(=O)O[C@@H]3O[C@H](CO[C@@H]4O[C@H](CO)[C@@H](OC5OC(C)C(O)C(O)C5O)[C@H](O)[C@H]4O)[C@@H](O)[C@H](O)[C@H]3O)CC[C@@]2(C)[C@]2(C)CC[C@H]3C(C)(C)C(=O)CC[C@]3(C)[C@@H]12 (some centres not stated)
active: [6] 2.25%
inactive: [1] 60.3% | [2] 45.6% | [3] 84.3% | [4] 76.1% | [5] 91.8% | [7] 67.9% | [8] 84.8% | [9] 29.5% | [10] 97.9% | [11] 90.5% | [12] 34.2% | [13] 73.2% | [14] 63.2% | [15] 47.2% | [16] 92.8% | [17] 60.1% | [18] 49.1% | [19] 40.5%

CCOC(=O)c1ccc[nH]1
inactive: [1] 87.7% | [2] 99.3% | [3] 84.3% | [4] 83.5% | [5] 105% | [6] 80.4% | [7] 88.4% | [9] 93.1% | [20] 134% | [10] 116% | [11] 88.5% | [12] 87.7% | [13] 126% | [14] 94.1% | [15] 100% | [16] 114% | [17] 91.9% | [18] 90.8% | [19] 96.2%

CCN(CC)CCOc1ccc(C(=O)/C=C\c2ccc(Cl)cc2Cl)cc1
active: [20] -53.5% | [11] 3.71% | [18] 3.72% | [19] -37.4%
inactive: [1] 58.3% | [2] 53.5% | [3] 63.9% | [4] 57.2% | [5] 61.3% | [6] 24.5% | [7] 44% | [9] 35.9% | [10] 51.7% | [12] 42.4% | [13] 32.6% | [14] 34% | [15] 55.2% | [16] 63.2% | [17] 30%

O=C(NCCNC(c1ccccc1)C(NCCNC(=O)c1ccccc1)c1ccccc1)c1ccccc1 (configuration not stated)
inactive: [1] 83.3% | [2] 100% | [3] 95.7% | [4] 104% | [6] 84.8% | [7] 69.4% | [8] 106% | [9] 106% | [20] 106% | [10] 19.8% | [11] 81.6% | [12] 101% | [13] 98% | [14] 72.9% | [15] 99.7% | [16] 81.8% | [17] 103% | [18] 96.9% | [19] 86.3%

CCNC(=O)N1CCc2c(Br)c3c(c(OC)c2C1Cc1ccc(OC)cc1)OCO3 (configuration not stated)
inactive: [1] 60.8% | [2] 70.8% | [3] 52.9% | [4] 36.3% | [6] 40.6% | [7] 25.5% | [8] 34.2% | [9] 31.2% | [10] 54.5% | [11] 20% | [12] 33.8% | [13] 47.3% | [14] 17% | [15] 43.5% | [16] 25.5% | [17] 22.6% | [18] 65.4% | [19] 11.6%
active: [20] 3.06%
